# Measurements published in publication PMC4336329 (PLoS ONE, 2015).
# Screen size: about 310,000 compounds; about 14,000 (4.5%) showed an effect of 50% or more. Effects have a minus sign here. This excerpt belongs to a sample that is enriched for strong results.
# Target: human ether-à-go-go-related gene (hERG) potassium channel (human, UniProt Q12809)
# Test: primary screen, population patch clamp on CHO cells stably expressing hERG; higher = less effect of the substance
# 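Note: peak tail current of the secondary pulse compared with the same well before compound.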
# human ether-à-go-go-related gene (hERG) potassium channel, sequence (Q12809 whole entry, looked up): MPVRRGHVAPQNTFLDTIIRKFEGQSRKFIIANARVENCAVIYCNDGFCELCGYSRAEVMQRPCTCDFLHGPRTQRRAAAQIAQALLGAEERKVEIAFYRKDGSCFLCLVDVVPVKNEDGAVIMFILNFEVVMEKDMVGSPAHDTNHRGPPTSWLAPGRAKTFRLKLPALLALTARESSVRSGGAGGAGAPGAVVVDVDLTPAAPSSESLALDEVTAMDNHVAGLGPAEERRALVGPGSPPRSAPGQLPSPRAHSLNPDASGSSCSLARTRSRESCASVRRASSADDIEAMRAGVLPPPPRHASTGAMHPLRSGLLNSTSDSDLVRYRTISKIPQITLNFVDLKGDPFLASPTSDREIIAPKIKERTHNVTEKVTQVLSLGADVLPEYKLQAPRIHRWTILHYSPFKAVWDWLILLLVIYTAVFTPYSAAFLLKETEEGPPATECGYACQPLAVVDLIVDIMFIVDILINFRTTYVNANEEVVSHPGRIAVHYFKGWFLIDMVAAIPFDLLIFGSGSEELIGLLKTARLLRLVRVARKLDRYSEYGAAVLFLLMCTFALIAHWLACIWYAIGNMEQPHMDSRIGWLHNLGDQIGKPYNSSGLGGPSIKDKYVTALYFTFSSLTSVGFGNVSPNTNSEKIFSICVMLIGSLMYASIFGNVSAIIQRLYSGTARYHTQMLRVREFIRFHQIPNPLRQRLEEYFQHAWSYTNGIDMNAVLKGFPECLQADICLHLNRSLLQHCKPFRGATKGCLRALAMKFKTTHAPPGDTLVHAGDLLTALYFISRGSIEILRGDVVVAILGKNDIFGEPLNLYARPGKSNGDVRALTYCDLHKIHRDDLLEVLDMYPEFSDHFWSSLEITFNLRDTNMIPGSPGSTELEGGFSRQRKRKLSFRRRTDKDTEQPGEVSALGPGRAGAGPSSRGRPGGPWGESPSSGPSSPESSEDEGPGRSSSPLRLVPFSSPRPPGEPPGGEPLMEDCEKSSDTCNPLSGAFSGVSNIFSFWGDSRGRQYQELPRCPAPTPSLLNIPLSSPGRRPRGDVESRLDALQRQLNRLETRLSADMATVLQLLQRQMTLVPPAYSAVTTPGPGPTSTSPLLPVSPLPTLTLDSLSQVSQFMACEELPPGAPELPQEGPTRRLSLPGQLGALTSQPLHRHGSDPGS
row,Structure (SMILES),"hERG current change (%, negative = inhibition) at 10uM"
1,CC(C)(C)c1ccc(C(=O)NNC(=S)NCC2CCCO2)cc1 (stereo not drawn),14.4%
2,CC(NC(=O)c1cc(F)c(F)cc1Cl)c1ccncc1 (stereo not drawn),1.1%
3,CCCCCCCC1c2c(c(C)c(C)oc2=O)Oc2c(C)c(C)oc(=O)c21,11.9%
4,CCOC(=O)c1ccc(N2CN(CCc3ccccc3)CNC2=S)cc1,6.21%
5,CC(NC(=O)c1ccccc1OC(F)F)c1ccc(-n2ccnc2)cc1 (stereo not drawn),-55%
6,CCOC(=O)N1CCN(Cc2nc3cc(NC(=O)c4cccs4)ccc3n2C)CC1,-74.7%
7,CCNC(=O)N1CCC(c2nc3ccccc3s2)CC1,10.3%
8,COc1ccc(OCc2cc(C(=O)N3CCCCCC3)no2)c(Cl)c1,-11.7%
9,COc1ccc(CCN(C)CC(=O)Nc2ccc(F)c(Cl)c2)cc1OC,-35.3%
10,CCOC(=O)C1CCN(C(=O)CN(c2cc(Cl)ccc2OC)S(=O)(=O)c2ccccc2)CC1,-67%
11,O=C(CCNC(=O)c1ccc(Cl)cc1)Nc1cccc(S(=O)(=O)N2CCCCC2)c1,-46%
12,Cc1ccc2nc(SCC(=O)Nc3ccc(F)c([N+](=O)[O-])c3)[nH]c2c1,-2.06%
13,Cc1ccc(NC(=S)NC2CC3CCCC(C2)N3Cc2ccco2)cc1 (stereo not drawn),-52.8%
14,CC(=O)c1cccc(CN2CCC(n3nccc3NC(=O)CCOc3ccccc3)CC2)c1,-3.2%
15,S=C1NC[C@H](CC2CCCCC2)N1CC1CCCCC1,-8.59%
16,Cc1nc2cc(NC(=O)COc3ccccc3C#N)ccc2n1-c1ccccc1,-4.85%
17,CCC1Nc2ncnc(N3CCCCC3)c2N(Cc2ccccc2)C1=O.O=C(O)C(F)(F)F (stereo not drawn),-4.8%
18,COc1ccc2oc(C(=O)NCc3ccco3)c(C)c2c1,8.36%
19,N=c1c(-c2nc3ccccc3[nH]2)cc(C(=O)c2ccco2)nn1-c1ccccc1,-59.5%
20,O=C1CCCN1CCCNS(=O)(=O)c1cccc(F)c1,25.9%
21,NC(=O)CSc1nnc(-c2cccs2)n1-c1ccccc1,10.2%

row,Structure (SMILES),"hERG current change (%, negative = inhibition) at 10uM"
1,CC(=O)c1ccc(N2CCN(C(=O)C3CCCN(S(=O)(=O)c4c(C)[nH]c(=O)[nH]c4=O)C3)CC2)cc1 (stereo not drawn),23.4%
2,NS(=O)(=O)c1ccc(CNC(=O)CC23CC4CC(CC(C4)C2)C3)cc1,-5.69%
3,CC1(C)CC2CC(C)(CN2C(=O)c2ccc([N+](=O)[O-])cc2)C1 (stereo not drawn),-62.4%
4,O=C(NCC(=O)N(c1cccc(F)c1)C(C(=O)NCC1CCCO1)c1ccccc1)c1ccco1 (stereo not drawn),6.26%
5,NCC(O)CN(c1ccccc1)c1ccccc1 (stereo not drawn),12%
6,O=C(OC1CCCCC1)c1cc2ccccc2oc1=O,-32.6%
7,O=C(CNC(=O)Cc1cccc2ccccc12)NCc1ccccc1F,14.8%
8,O=c1c2ccccc2[nH]c(=S)n1CCCn1ccnc1,-0.744%
9,COc1ccc(CN2CCn3ncc(C(=O)Nc4cccc(C)c4)c3C2=O)cc1,6.5%
10,CC(C)(CNC(=O)c1cccc(NS(=O)(=O)c2ccc(Br)cc2)c1)N1CCOCC1,-33.7%
11,O=C(C1CCC(CNS(=O)(=O)c2cccc3nsnc23)CC1)N1CCN(c2ccccn2)CC1 (stereo not drawn),-53.9%
12,C/C(=N\OCC(=O)Nc1ccccc1C(C)(C)C)c1ccc2c(c1)OCCO2,-10.9%
13,O=C(NCc1ccc(F)cc1)C1Cc2ccccc2CN1C(=O)c1ccco1 (stereo not drawn),-42.1%
14,CC(C)=CCCC(C)N(C=O)C(C)CCC=C(C)C (stereo not drawn),-1.01%
15,Cc1nc2ccccc2c(=O)n1-c1ccc(NS(=O)(=O)c2cc(F)ccc2F)cc1,-11.7%
16,CS(=O)(=O)N(CC(=O)N1CCOCC1)c1cccc([N+](=O)[O-])c1,6.28%
17,CCCn1c(N2CCC(Cc3ccccc3)CC2)nc2c1c(=O)[nH]c(=O)n2C,-51.2%
18,COc1cc(Cl)ccc1OCc1cc(C(=O)N(C)CCc2c(C)n[nH]c2C)no1,-19.5%
19,O=C(NCC1CCCO1)C(c1ccco1)N(Cc1ccc(F)cc1)C(=O)CN1C(=O)c2ccccc2S1(=O)=O (stereo not drawn),-7.48%
20,COC(=O)c1cc2c(=O)n3ccccc3nc2n(Cc2cccnc2)c1=N,-64%
21,COc1ccc(NC(=O)CCSc2ccc3ccccc3n2)cc1,-11.7%
